Screens from PubChem.
A selection: hits, their analogues and other compounds. The true share with any hit is near 6.8%.
MCF10A rereplic: inducers of DNA re-replication in MCF 10A breast cells; MCF 10A DNA re-replication, Hoechst nuclear intensity, 48 h; 350,000 compounds, 2.9% hits; Potency, µM (titrated, usually from 46.1 µM), for the others: at the highest dose activity, positive = re-replication, actives largely listed as activators; note: % of control where 0% means no effect; nearly all actives have a fitted effect of over 50% in size
KB-V1 MDR tox: kills drug-selected multidrug resistant KB-V1 cells; KB-V1 MDR cells viability, CellTiter-Glo, 72 h; AID 1347076; 400,000 compounds, 3.4% hits; Potency, µM (doses to about 46.1 µM), actives largely listed as cytotoxic; note: % is set by controls: 0 for no effect and ±100 for the full control effect; nearly all actives have a fitted effect of over 60% in size
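Compound-treated KB-V1 multidrug-resistant cells, 72 h, 37 degrees C; viability by CellTiter-Glo. Fitted qHTS curves give the values.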
KB-3-1 cytotox: KB-3-1 parental cell cytotoxicity. KB-3-1 viability, CellTiter-Glo ATP luminescence, 72 h. Potency, µM (series often up to 46.1 µM), usual class: cytotoxic. 400,000 compounds, 1.4% hits. AID 1347075; note: % is set by controls: 0 for no effect and ±100 for the full control effect; nearly all actives have a fitted effect of over 60% in size
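KB-3-1 parental drug-naive adenocarcinoma cells in DMEM/10% FBS, incubated 72 h at 37 C with pin-transferred compounds across a concentration series. Viability by CellTiter-Glo luminescence; concentration-response curves fitted after normalization.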
PINK1 modulator: changes PINK1 expression | PINK1 immunofluorescence, high-content cytometry, 24 h | Potency, µM (doses to about 76.6 µM), for the others: at the top dose activation (PINK1 increase), most hits filed as activators | 410,000 compounds, 0.2% hits; active = well fitted activation curve with a large enough effect; inconclusive = small, poorly fitted or top-dose-only effect; cell line not stated here; note: % of control where 0% means no effect; nearly all actives have a fitted effect of over 65% in size
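Compound titrations (5 concentrations, 24 h) on a stable cell line; DMSO and CCCP controls. Endpoint: fixed-cell PINK1 immunofluorescence with mitochondrial, cell and nuclear markers, scanned by microplate cytometer.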
TSG101-PTAP inh: blocks PTAP/TSG101 interaction to inhibit HIV-1 budding; Q99816; Fluorescence polarization, FITC-PTAP peptide / Tsg101 binding; Potency, µM (titrated, usually from 115 µM), without a hit: at the highest dose activity change, negative = inhibition, hits mostly inhibitors; 340,000 tested, under 10 active; AID 493005; active = well fitted inhibition curve with a large enough effect in the main read-out, with a control signal flat, not every such curve was filed as active; inconclusive = small, poorly fitted or top-dose-only effect, or effect the other way, or a change in a side signal; inactive = no such curve, though single readings can be large or run the other way; note: % of control where 0% means no effect
Target sequence (Q99816 whole entry, looked up): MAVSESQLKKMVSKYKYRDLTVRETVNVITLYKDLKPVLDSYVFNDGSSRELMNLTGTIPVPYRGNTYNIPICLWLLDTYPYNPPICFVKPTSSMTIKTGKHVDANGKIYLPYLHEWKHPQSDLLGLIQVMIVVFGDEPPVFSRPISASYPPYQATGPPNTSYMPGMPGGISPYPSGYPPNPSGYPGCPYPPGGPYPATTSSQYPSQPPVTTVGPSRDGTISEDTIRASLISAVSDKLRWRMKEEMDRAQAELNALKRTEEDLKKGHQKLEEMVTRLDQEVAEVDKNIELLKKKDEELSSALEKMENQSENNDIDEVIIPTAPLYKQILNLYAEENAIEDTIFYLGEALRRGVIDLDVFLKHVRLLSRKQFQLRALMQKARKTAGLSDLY
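Steps: Tsg101 binding domain dispensed (10 uM final), compounds pinned in DMSO, FITC-labeled PTAP-motif peptide added (50 nM final); after 20 min binding at room temperature, polarization measured.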
SW480 rerep: DNA re-replication induction in SW480 cells | SW480 DNA re-replication, Hoechst DNA content imaging, 48 h | Potency, µM (titrated, usually from 46.1 µM), inactives show at the highest dose re-replication activation, hits mostly activators | 340,000 compounds, 1.8% hits | AID 624297; note: % of control where 0% means no effect; nearly all actives have a fitted effect of over 55% in size
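Readout is total intensity of Hoechst-stained nuclei, excited at 405 nm and collected at 500-530 nm. Compound treatment lasted 48 hr at 37 C in 5% CO2 before staining.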
* hit, by the source's call; [ ] = dose if it differs, or a comment. Unless noted, calls come from the whole dose curve; as a rule, active = well fitted curve in the direction sought with a large enough effect; inconclusive = small, poorly fitted or top-dose-only effect, or another doubt; inactive = no such curve, though single readings can be large; an effect the other way counts as inactive or inconclusive. Potency is the fitted concentration of half-maximal effect.

How did Cc1ccc(-n2ncc(C(=O)NC3CCCC3)c2C2CCN(C(=O)OC(C)(C)C)CC2)c(C)c1 do in these assays?
KB-V1 MDR tox: inactive; KB-3-1 cytotox: inactive; PINK1 modulator: -1%

How did CCN(CC)C(=S)Nc1ccc(Cl)c(Cl)c1 do in these assays?
MCF10A rereplic: 24%; KB-V1 MDR tox: 23µM*; KB-3-1 cytotox: inconclusive; PINK1 modulator: 4%; TSG101-PTAP inh: -1%; SW480 rerep: -32%

How did Cc1ccc(C(c2c(O)cc(C)n(Cc3ccco3)c2=O)N2CCC(C)CC2)cc1 (stereo not drawn) do in these assays?
KB-V1 MDR tox: inactive; KB-3-1 cytotox: inactive; PINK1 modulator: 0%

What do the screens show for `N#CCC(=O)N/N=C/c1c2ccccc2cc2ccccc12`?
MCF10A rereplic: 18µM*; KB-V1 MDR tox: inactive; KB-3-1 cytotox: inactive; PINK1 modulator: 2%; TSG101-PTAP inh: -9%; SW480 rerep: inconclusive

Results for Cc1cccc(OCc2nc(CC(=O)Nc3ccc(Cl)cc3)cs2)c1 ?
KB-V1 MDR tox: inactive; KB-3-1 cytotox: inactive; PINK1 modulator: 7%

How did CN(C)S(=O)(=O)c1ccc(NC(=O)c2cc3ccccc3o2)cc1 do in these assays?
MCF10A rereplic: inconclusive; KB-V1 MDR tox: 21µM*; KB-3-1 cytotox: inactive; PINK1 modulator: 4%[38.3 µM]; TSG101-PTAP inh: -5%; SW480 rerep: -4%

Results for COC(=O)Cc1c(C)c2cc3c(c(C)c2oc1=O)OCN(CCc1ccccc1F)C3 ?
KB-V1 MDR tox: inactive; KB-3-1 cytotox: inactive; PINK1 modulator: 1%

Results for Cn1cc(CN2CCN(c3ccc(Cl)cn3)CC2)c(-c2ccccc2F)n1 ?
MCF10A rereplic: 9%; KB-V1 MDR tox: inactive; KB-3-1 cytotox: inactive; PINK1 modulator: 0%; TSG101-PTAP inh: -1%; SW480 rerep: -4%

Results for Cc1cc(C(=O)CSc2nnnn2-c2ccccc2)c(C)n1-c1ccc2c(c1)OCO2 ?
MCF10A rereplic: inconclusive; KB-V1 MDR tox: 7.3µM*; KB-3-1 cytotox: inconclusive; PINK1 modulator: 0%; TSG101-PTAP inh: 2%; SW480 rerep: inconclusive

How did COc1ccc(Cl)cc1C(=O)NCCN(C)C do in these assays?
MCF10A rereplic: 12%; KB-V1 MDR tox: inactive; KB-3-1 cytotox: inactive; PINK1 modulator: 0%; TSG101-PTAP inh: -6%; SW480 rerep: -17%

What do the screens show for `Cc1cc(CNC(=O)COc2ccccc2)c2ccccc2n1`?
MCF10A rereplic: 6%; KB-V1 MDR tox: inconclusive; KB-3-1 cytotox: inconclusive; PINK1 modulator: 1%; TSG101-PTAP inh: -2%; SW480 rerep: -6%

Results for COc1cc(NC(=O)COC(=O)C2CC2)c(C)cc1[N+](=O)[O-] ?
MCF10A rereplic: 3%; KB-V1 MDR tox: inactive; KB-3-1 cytotox: inactive; PINK1 modulator: 3%; TSG101-PTAP inh: -1%; SW480 rerep: -35%

What do the screens show for `CCOC(=O)N1CCN(c2ccc([N+](=O)[O-])cc2F)CC1C` (stereo not drawn)?
MCF10A rereplic: 20%; KB-V1 MDR tox: 23µM*; KB-3-1 cytotox: inactive; PINK1 modulator: 1%; TSG101-PTAP inh: 0%; SW480 rerep: -2%

What do the screens show for `COc1ccc(-c2oc3ccc(N4CCOCC4)cc3c2C#Cc2ccc(N)cc2)cc1`?
MCF10A rereplic: 5.8µM*; KB-V1 MDR tox: inconclusive; KB-3-1 cytotox: inconclusive; PINK1 modulator: 0%; TSG101-PTAP inh: -12%; SW480 rerep: inconclusive

Results for CCc1ccc(Nc2n[n+](-c3ccccc3)c(-c3ccc(SC)cc3)s2)cc1 ?
MCF10A rereplic: -10%; KB-V1 MDR tox: inactive; KB-3-1 cytotox: inconclusive; PINK1 modulator: 35µM*; TSG101-PTAP inh: -1%; SW480 rerep: -3%

How did CCc1nn2c(=O)cc(COC(=O)c3ccccc3NC(=O)c3cccs3)nc2s1 do in these assays?
PINK1 modulator: -1%

Results for O=C(Nc1nc(-c2cccs2)c(-c2cccs2)s1)C1(c2ccccc2)CC1 ?
MCF10A rereplic: 21µM*; KB-V1 MDR tox: 18µM*; KB-3-1 cytotox: inactive; PINK1 modulator: 4%; TSG101-PTAP inh: 1%; SW480 rerep: 5%

How did O=C(Nc1cccc(Cl)c1Cl)c1cc(S(=O)(=O)N2CCCCC2)ccc1F do in these assays?
PINK1 modulator: 1%

How did CC(=O)Nc1sc(C)c(C)c1C(=O)OCC(=O)Nc1cccc(C)c1 do in these assays?
MCF10A rereplic: 8.2µM*; KB-V1 MDR tox: inactive; KB-3-1 cytotox: inconclusive; PINK1 modulator: inconclusive; TSG101-PTAP inh: 1%; SW480 rerep: inconclusive

How did COc1ccc(N2CCN(C(=O)c3sc4nc5n(c(=O)c4c3C)CCC5)CC2)cc1 do in these assays?
KB-V1 MDR tox: inactive; KB-3-1 cytotox: inactive; PINK1 modulator: 1%

What do the screens show for `CCCOc1ccc(C(=O)Nc2cccc(-c3nc4ccccc4[nH]3)c2)cc1`?
KB-V1 MDR tox: 21µM*; KB-3-1 cytotox: inconclusive; PINK1 modulator: 2%

Results for C[C@H]1CN([C@@H](C)CO)C(=O)c2cccc(NC(=O)Nc3ccc(C(F)(F)F)cc3)c2O[C@@H]1CN(C)C(=O)Nc1ccc(F)cc1 ?
MCF10A rereplic: inconclusive; KB-V1 MDR tox: inactive; KB-3-1 cytotox: inconclusive; PINK1 modulator: 3%; TSG101-PTAP inh: -5%; SW480 rerep: -6%

How did CCN1C(=O)c2cccc3c(S(=O)(=O)N4CCCC4C(=O)O)ccc1c23 (stereo not drawn) do in these assays?
MCF10A rereplic: -14%; KB-V1 MDR tox: inactive; KB-3-1 cytotox: inactive; PINK1 modulator: 3%; TSG101-PTAP inh: -4%; SW480 rerep: 18µM*

Results for CCN(CC)c1ccc(NC(=O)c2cccn2-c2nnc(N3CCCCC3)s2)c(C)c1 ?
KB-V1 MDR tox: inactive; KB-3-1 cytotox: inactive; PINK1 modulator: 1%

Results for COc1ccccc1C(=O)NCCn1cc(SCC(=O)Nc2cc(C)on2)c2ccccc21 ?
MCF10A rereplic: inconclusive; KB-V1 MDR tox: 8.2µM*; KB-3-1 cytotox: inactive; PINK1 modulator: 1%[38.3 µM]; TSG101-PTAP inh: 2%; SW480 rerep: 3%

How did Cc1cc(C(=O)CSc2nnnn2-c2ccc(O)cc2)c(C)n1Cc1ccc2c(c1)OCO2 do in these assays?
MCF10A rereplic: inconclusive; KB-V1 MDR tox: 15µM*; KB-3-1 cytotox: inconclusive; PINK1 modulator: 0%; TSG101-PTAP inh: -8%; SW480 rerep: -3%

What do the screens show for `COC(=O)c1sc2cccc(F)c2c1S(=O)(=O)N1CCN(c2cccc(C)c2)C(C)C1` (stereo not drawn)?
KB-V1 MDR tox: inconclusive; KB-3-1 cytotox: inactive; PINK1 modulator: 0%

What do the screens show for `Clc1ccc(OCCn2cnc3ccccc32)cc1`?
MCF10A rereplic: 16%; KB-V1 MDR tox: inactive; KB-3-1 cytotox: inactive; PINK1 modulator: 1%; TSG101-PTAP inh: -4%; SW480 rerep: 27%
